# Source: the supplement of paper PMC8728848
# About 410 targets per protein were measured; listed, in parts, are those with the strongest signals and a random draw of the rest.
# B1: Cel5A (Cellvibrio mixtus), A0A266Q9Z0 (protein)
# chain: TSVAGCSGVTAWNSTAVYTGGNEVVRNGVKYQAKWWTQGQDPVTNSSADGVWANKGQC
# B2: DC-SIGN (Homo sapiens), Q9NNX6 (protein)
# chain: QVSKVPSSISQEQSRQDAIYQNLTQLKAAVGELSEKSKLQEIYQELTQLKAAVGELPEKSKLQEIYQELTRLKAAVGELPEKSKLQEIYQELTWLKAAVGELPEKSKMQEIYQELTRLKAAVGELPEKSKQQEIYQELTRLKAAVGELPEKSKQQEIYQELTRLKAAVGELPEKSKQQEIYQELTQLKAAVERLCHPCPWEWTFFQGNCYFMSNSQRNWHDSITACKEVGAQLVVIKSAEEQNFLQLQSSRSNRFTWMGLSDLNQEGTWQWVDGSPLLPSFKQYWNRGEPNNVGEEDCAEFSGNGWNDDKCNLAKFWICKKSAASCSRDEEQFLSPAPATPNPPPA
# B3: Lam16A (Thermotoga maritima), Q9WXN1 (protein)
# chain: EQINNGTFDEPIVNDQANNPDEWFIWQAGDYGISGARVSDYGVRDGYAYITIADPGTDTWHIQFNQWIGLYRGKTYTISFKAKADTPRPINVKILQNHDPWTNYFAQTVNLTADWQTFTFTYTHPDDADEVVQISFELGEGTATTIYFDDVTVSPQ
# B4: Dectin-1 (Homo sapiens), Q9BXN2 (protein)
# chain: TMAIWRSNSGSNTLENGYFLSRNKENHSQPTQSSLEDSVTPTKAVKTTGVLSSPCPPNWIIYEKSCYLFSMSLNSWDGSKRQCWQLGSNLLKIDSSNELGFIVKQVSSQPDNSFWIGLSRPQTEVPWLWEDGSTFSSNLFQIRTTATQENPSPNCVWIHVSVIYDQLCSVPSYSICEKKFSM
# B5: Dectin-1 (Mus musculus), Q6QLQ4 (protein)
# chain: EYGHNSGRNPEEKDNFLSRNKENHKPTESSLDEKVAPSKASQTTGGFSQPCLPNWIMHGKSCYLFSFSGNSWYGSKRHCSQLGAHLLKIDNSKEFEFIESQTSSHRINAFWIGLSRNQSEGPWFWEDGSAFFPNSFQVRNTAPQESLLHNCVWIHGSEVYNQICNTSSYSICEKEL
# B6: Cel5A (Clostridium thermocellum), P16218 (protein)
# chain: AVGEKMLDDFEGVLNWGSYSGEGAKVSTKIVSGKTGNGMEVSYTGTTDGYWGTVYSLPDGDWSKWLKISFDIKSVDGSANEIRFMIAEKSINGVGDGEHWVYSITPDSSWKTIEIPFSSFRRRLDYQPPGQDMSGTLDLDNIDSIHFMYANNKSGKFVVDNIKLIGATSDPTPSIKHGDLNFDNAVNSTDLLMLKRYILKSLELGTSEQEEKFKKAADLNRDNKVDSTDLTILKRYLLKAISEIPI
# Columns and labels:
# Test in all cases: glycan array binding signal (z-score within array); higher = stronger binding
# Conditions in all cases: glycan notation: IUPAC condensed, linker removed
# [1] = molecular target: Glc(a1-2)Glc
# How it was run: (§1)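 The binding signal is a Z-score computed within each array. Data were drawn from 3228 arrays in the Consortium for Functional Glycomics database, restricted to those with a known protein sequence. Scores were averaged over arrays of the same protein sequence at different concentrations or buffers, and over linkers, and negative values can be taken as non-binding.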
# [2] = molecular target: Glc(a1-3)Glc(a1-3)Glc
# How it was run: as §1
# [3] = molecular target: Glc(a1-3)Glc(a1-3)Glc(a1-3)Glc(a1-3)Glc(a1-3)Glc
# How it was run: as §1
# [4] = molecular target: Glc(b1-2)Glc
# How it was run: as §1
# [5] = molecular target: Glc(b1-3)Glc(b1-3)Glc(b1-3)Glc(b1-3)Glc(b1-3)Glc(b1-3)Glc(b1-3)Glc
# How it was run: as §1
# [6] = molecular target: Glc(b1-3)Glc(b1-3)[Glc(b1-6)]Glc(b1-3)Glc(b1-3)Glc(b1-3)Glc(b1-3)Glc(b1-3)Glc(b1-3)Glc
# How it was run: as §1
# [7] = molecular target: Glc(b1-3)[Glc(b1-6)]Glc(a1-3)Glc(b1-3)[Glc(b1-6)]Glc
# How it was run: as §1
# [8] = molecular target: Glc(b1-4)Glc(b1-4)Glc(b1-4)Glc(b1-3)Glc
# How it was run: as §1
# [9] = molecular target: Glc(b1-6)Glc(b1-6)Glc(b1-6)Glc(b1-6)Glc(b1-6)Glc(b1-6)Glc(b1-6)Glc(b1-6)Glc(b1-6)Glc(b1-6)Glc(b1-6)Glc(b1-6)Glc(b1-6)Glc(b1-6)Glc
# How it was run: as §1
# [10] = molecular target: Glc(a1-2)Glc(a1-2)Glc(a1-2)Glc(a1-2)Glc
# How it was run: as §1
# [11] = molecular target: Glc(b1-2)Glc(b1-2)Glc(b1-2)Glc(b1-2)Glc(b1-2)Glc
# How it was run: as §1
# [12] = molecular target: Glc(a1-3)Glc(a1-3)Glc(a1-3)Glc
# How it was run: as §1
# [13] = molecular target: Glc(a1-4)Glc(a1-4)Glc(a1-4)Glc(a1-4)Glc(a1-4)Glc(a1-4)Glc(a1-4)Glc(a1-4)Glc(a1-4)Glc
# How it was run: as §1
# [14] = molecular target: Glc(b1-3)Glc(b1-3)Glc(b1-3)Glc(b1-3)Glc(b1-3)Glc
# How it was run: as §1
# [15] = molecular target: Glc(b1-3)Glc(b1-3)Glc(b1-3)Glc(b1-3)Glc(b1-3)Glc(b1-3)Glc(b1-3)Glc(b1-3)Glc(b1-3)Glc(b1-3)Glc
# How it was run: as §1
# [16] = molecular target: Glc(b1-3)Glc(b1-3)Glc(b1-3)Glc(b1-3)Glc(b1-3)Glc(b1-3)Glc(b1-3)Glc(b1-3)Glc(b1-3)Glc(b1-3)Glc(b1-3)Glc
# How it was run: as §1
# [17] = molecular target: Glc(b1-3)Glc(b1-3)Glc(b1-3)Glc(b1-3)Glc(b1-3)Glc(b1-3)Glc(b1-3)Glc(b1-3)Glc(b1-3)Glc(b1-3)Glc(b1-3)Glc(b1-3)Glc
# How it was run: as §1
# [18] = molecular target: Glc(b1-4)Glc(b1-4)Glc(b1-4)Glc(b1-4)Glc(b1-4)Glc(b1-4)Glc
# How it was run: as §1
# [19] = molecular target: Glc(a1-4)Glc
# How it was run: as §1
# [20] = molecular target: Glc(a1-6)Glc
# How it was run: as §1
# [21] = molecular target: Glc(b1-2)Glc(b1-2)Glc(b1-2)Glc(b1-2)Glc
# How it was run: as §1
# [22] = molecular target: Glc(b1-3)Glc(b1-3)Glc(b1-3)Glc(b1-3)Glc
# How it was run: as §1
# [23] = molecular target: Glc(b1-3)Glc(b1-3)Glc(b1-3)Glc(b1-3)Glc(b1-3)Glc(b1-3)Glc(b1-3)[Glc(b1-6)]Glc(b1-3)Glc
# How it was run: as §1
# [24] = molecular target: Glc(b1-4)Glc(b1-4)Glc(b1-4)Glc(b1-4)Glc(b1-4)Glc(b1-4)Glc(b1-4)Glc(b1-4)Glc
# How it was run: as §1
# [25] = molecular target: Glc(b1-6)Glc(b1-6)Glc(b1-6)Glc(b1-6)Glc(b1-6)Glc(b1-6)Glc(b1-6)Glc
# How it was run: as §1
# [26] = molecular target: Glc(b1-6)Glc(b1-6)Glc(b1-6)Glc(b1-6)Glc(b1-6)Glc(b1-6)Glc(b1-6)Glc(b1-6)Glc
# How it was run: as §1
# [27] = molecular target: Man(b1-4)Man(b1-4)Man(b1-4)Man
# How it was run: as §1
# [28] = molecular target: Glc(a1-6)Glc(a1-6)Glc(a1-6)Glc(a1-6)Glc(a1-6)Glc(a1-6)Glc(a1-6)Glc
# How it was run: as §1
# [29] = molecular target: Glc(b1-2)Glc(b1-2)Glc(b1-2)Glc(b1-2)Glc(b1-2)Glc(b1-2)Glc(b1-2)Glc
# How it was run: as §1
# [30] = molecular target: Glc(b1-2)Glc(b1-2)Glc(b1-2)Glc(b1-2)Glc(b1-2)Glc(b1-2)Glc(b1-2)Glc(b1-2)Glc(b1-2)Glc(b1-2)Glc
# How it was run: as §1
# [31] = molecular target: Glc(b1-2)Glc(b1-2)Glc(b1-2)Glc(b1-2)Glc(b1-2)Glc(b1-2)Glc(b1-2)Glc(b1-2)Glc(b1-2)Glc(b1-2)Glc(b1-2)Glc(b1-2)Glc
# How it was run: as §1
# [32] = molecular target: Glc(b1-3)Glc(b1-3)Glc(b1-3)[Glc(b1-6)]Glc(b1-3)Glc(b1-3)Glc(b1-3)Glc(b1-3)[Glc(b1-6)]Glc(b1-3)Glc
# How it was run: as §1
# [33] = molecular target: Glc(b1-3)Glc(b1-4)Glc
# How it was run: as §1
# [34] = molecular target: Glc(b1-6)Glc(b1-6)Glc(b1-6)Glc(b1-6)Glc(b1-6)Glc(b1-6)Glc(b1-6)Glc(b1-6)Glc(b1-6)Glc(b1-6)Glc
# How it was run: as §1
# [35] = molecular target: Glc(a1-6)Glc(a1-6)Glc(a1-6)Glc(a1-6)Glc(a1-6)Glc
# How it was run: as §1
# [36] = molecular target: Glc(b1-2)Glc(b1-2)Glc
# How it was run: as §1
# [37] = molecular target: Glc(b1-2)Glc(b1-2)Glc(b1-2)Glc(b1-2)Glc(b1-2)Glc(b1-2)Glc(b1-2)Glc(b1-2)Glc
# How it was run: as §1
# [38] = molecular target: Glc(b1-3)Glc(b1-3)Glc(b1-3)Glc(b1-3)Glc(b1-3)Glc(b1-3)[Glc(b1-6)]Glc(b1-3)Glc(b1-3)Glc
# How it was run: as §1
# [39] = molecular target: Glc(b1-4)Glc(b1-4)Glc(b1-3)Glc(b1-4)Glc(b1-4)Glc(b1-3)Glc
# How it was run: as §1
# [40] = molecular target: Glc(b1-6)Glc(b1-6)Glc
# How it was run: as §1
# [41] = molecular target: Man(b1-4)Man(b1-4)Man(b1-4)Man(b1-4)Man
# How it was run: as §1
binder,measurement,setting,value
B1,glycan array binding signal (z-score),[1],-0.981
same,glycan array binding signal (z-score),[2],-0.977
same,glycan array binding signal (z-score),[3],-0.941
same,glycan array binding signal (z-score),[4],-0.411
same,glycan array binding signal (z-score),[5],2.06
same,glycan array binding signal (z-score),[6],2.2
same,glycan array binding signal (z-score),[7],2.44
same,glycan array binding signal (z-score),[8],1.17
same,glycan array binding signal (z-score),[9],-0.119
B2,glycan array binding signal (z-score),[10],-0.838
same,glycan array binding signal (z-score),[11],2.48
B3,glycan array binding signal (z-score),[12],-0.373
same,glycan array binding signal (z-score),[13],-0.363
same,glycan array binding signal (z-score),[14],1.79
same,glycan array binding signal (z-score),[15],3.64
same,glycan array binding signal (z-score),[16],4.46
same,glycan array binding signal (z-score),[17],4.88
same,glycan array binding signal (z-score),[18],-0.373
B4,glycan array binding signal (z-score),[19],-0.145
same,glycan array binding signal (z-score),[20],-0.145
same,glycan array binding signal (z-score),[21],-0.145
same,glycan array binding signal (z-score),[22],-0.145
same,glycan array binding signal (z-score),[15],0.976
same,glycan array binding signal (z-score),[16],5
same,glycan array binding signal (z-score),[17],9.53
same,glycan array binding signal (z-score),[23],-0.145
same,glycan array binding signal (z-score),[24],-0.145
same,glycan array binding signal (z-score),[25],-0.145
same,glycan array binding signal (z-score),[26],-0.145
same,glycan array binding signal (z-score),[27],-0.082
B5,glycan array binding signal (z-score),[28],-0.161
same,glycan array binding signal (z-score),[29],-0.206
same,glycan array binding signal (z-score),[30],-0.206
same,glycan array binding signal (z-score),[31],-0.182
same,glycan array binding signal (z-score),[15],0.83
same,glycan array binding signal (z-score),[16],5.77
same,glycan array binding signal (z-score),[17],6.71
same,glycan array binding signal (z-score),[32],-0.182
same,glycan array binding signal (z-score),[33],-0.182
same,glycan array binding signal (z-score),[34],-0.13
same,glycan array binding signal (z-score),[27],-0.038
B6,glycan array binding signal (z-score),[1],-0.143
same,glycan array binding signal (z-score),[35],-0.143
same,glycan array binding signal (z-score),[36],-0.143
same,glycan array binding signal (z-score),[37],-0.143
same,glycan array binding signal (z-score),[38],0.047
same,glycan array binding signal (z-score),[39],4.62
same,glycan array binding signal (z-score),[40],-0.143
same,glycan array binding signal (z-score),[41],0.04
